Source: PubChem BioAssay AID463208 (Broad Institute, 2010)
Unmarked numbers belong to inactive results. The source made the active and inactive calls.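 The calls were made as follows: active = AC50 at most tenfold above the top tested concentration; inconclusive = flat fit with 30 to 70% activity, or a poor fit; inactive = AC50 over tenfold above the top dose.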

Assay: inhibition of yeast nuclear histone deacetylase activity – cell lysate, fluorescence, yeast nuclear extract, mechanism study for Sdo1 growth activator project, dose response (AID 463208)
Conditions: yeast nuclear extract HDAC activity, fluorogenic substrate

Structure (SMILES) | AC50
O=C(O)CCCn1nc(C(F)(F)F)c2c1CCCCC2 | > 50 µM
COc1ccc(-c2nc3ccccc3s2)cc1NC(=O)c1ccc(Br)o1 | > 50 µM
O=C(C(c1ccccc1)c1ccccc1)N(Cc1cccs1)C1CCS(=O)(=O)C1 (stereo not drawn) | > 50 µM
CCOC(=O)/C=C1\SCC(=O)N1CC(=O)NC1CCCCC1 | > 50 µM
O=C(CCSc1nc(-c2ccco2)cc(C(F)(F)F)n1)NCCc1cccs1 | > 50 µM
CC(C(=O)Nc1cccnc1)N1Cc2ccccc2C1=O (stereo not drawn) | > 50 µM
COc1cc(/C=N/NC(=O)CCC(=O)NCc2ccccc2)cc(OC)c1OC | > 50 µM
CC(C(=O)Nc1cccnc1)N1C(=O)c2ccccc2C1=O (stereo not drawn) | > 50 µM
CCSc1nnc([C@H](CCSC)NC(=O)OC(C)(C)C)o1 | > 50 µM
CC(=O)N(C1CCCCC1)C1C(=O)C(=O)c2ccccc2C1=O (stereo not drawn) | > 50 µM
O=C(Nc1ccccc1)c1ccc(NCC2CCCO2)c([N+](=O)[O-])c1 (stereo not drawn) | > 50 µM
Cc1nn(Cc2ccc(Cl)cc2)c(C)c1NC(=O)CSc1n[nH]c(C)c1[N+](=O)[O-] | > 50 µM
Cc1nn(-c2ccccc2)c(C)c1NC(=O)c1cccs1 | > 50 µM
Cc1c(/C=N/NC(=O)c2ccc(F)cc2)cnn1C | > 50 µM
COc1ccc(-c2c(C)sc(NC(=O)c3ccnn3C)c2C#N)cc1 | > 50 µM
Cn1c(=O)[nH]c(=O)c2c1nc(Sc1nc3ccccc3[nH]1)n2Cc1ccccc1 | > 50 µM
Cc1ccc2c(CC(=O)NNC(=O)c3ccccc3)coc2c1 | > 50 µM
Cc1c(/C=N/NC(=O)c2cccc(F)c2)cnn1C | > 50 µM
O=C(COC(=O)Cc1cccs1)Nc1ccccc1 | > 50 µM
CC(C(=O)Nc1ccccc1)N1C(=O)c2ccccc2C1=O (stereo not drawn) | > 50 µM
CCOC(=O)/C=C1\SCC(=O)N1CC(=O)NC12CC3CC(CC(C3)C1)C2 | > 50 µM
CC(/C=C/C(=O)NO)=C\[C@@H](C)C(=O)c1ccc(N(C)C)cc1 | < 0.00075 µM (active)
CN(C)CCCNC(=O)C1CCNCC1 | > 50 µM
